According to publication PMC7862700, “An all-to-all approach to the identification of sequence-specific readers for epigenetic DNA modifications on cytosine”:

Tests used:
Assay in all cases: DAPPL (digital affinity profiling via proximity ligation, sequencing); 10 mM Tris-HCl pH 7.5, 50 mM NaCl, 1 mM DTT, 4% glycerol, room temperature, 30 min; GST-TFs on glutathione beads, 16-mer random dsDNA library, 0.1% formaldehyde crosslink after washing; high values mean tight binding
Conditions in all cases: protein: recombinant; tags: N-terminal GST; dsDNA, one strand shown
FLI1 = biological target: T1, FLI1 (Homo sapiens, UniProt Q01543 1-452)
T1 sequence: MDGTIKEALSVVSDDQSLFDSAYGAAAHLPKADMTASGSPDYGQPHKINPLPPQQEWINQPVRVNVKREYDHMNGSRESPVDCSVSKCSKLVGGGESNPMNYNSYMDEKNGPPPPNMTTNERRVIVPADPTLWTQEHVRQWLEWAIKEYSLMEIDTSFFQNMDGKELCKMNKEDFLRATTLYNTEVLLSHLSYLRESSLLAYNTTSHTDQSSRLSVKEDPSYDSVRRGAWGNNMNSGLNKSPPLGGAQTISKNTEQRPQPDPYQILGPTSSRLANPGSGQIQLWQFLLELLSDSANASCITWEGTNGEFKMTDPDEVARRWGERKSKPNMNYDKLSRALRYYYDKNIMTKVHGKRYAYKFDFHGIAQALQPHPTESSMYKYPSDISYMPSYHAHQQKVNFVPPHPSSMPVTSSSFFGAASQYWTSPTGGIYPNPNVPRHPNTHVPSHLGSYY
In short: (§1)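 In yeast, human transcription factors were expressed with a GST fusion, then pulled down on glutathione beads and given DNA barcodes. Pooled with a tag-only sample, they were exposed to 200 nmole of a 16-mer random double-stranded DNA library (Tris/NaCl/DTT/glycerol buffer, room temperature, 30 min), washed, crosslinked with 0.1% formaldehyde, proximity-ligated using BsaI/T4 ligase for 1 h at 37 °C, PCR-amplified and read on an Illumina NextSeq500. Each hexamer's frequency of reads for a factor, divided by the matching frequency for the tag-only sample, gives the binding signal.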

ELK1 = biological target: T2, ELK1 (Homo sapiens, UniProt P19419 1-428)
T2 sequence: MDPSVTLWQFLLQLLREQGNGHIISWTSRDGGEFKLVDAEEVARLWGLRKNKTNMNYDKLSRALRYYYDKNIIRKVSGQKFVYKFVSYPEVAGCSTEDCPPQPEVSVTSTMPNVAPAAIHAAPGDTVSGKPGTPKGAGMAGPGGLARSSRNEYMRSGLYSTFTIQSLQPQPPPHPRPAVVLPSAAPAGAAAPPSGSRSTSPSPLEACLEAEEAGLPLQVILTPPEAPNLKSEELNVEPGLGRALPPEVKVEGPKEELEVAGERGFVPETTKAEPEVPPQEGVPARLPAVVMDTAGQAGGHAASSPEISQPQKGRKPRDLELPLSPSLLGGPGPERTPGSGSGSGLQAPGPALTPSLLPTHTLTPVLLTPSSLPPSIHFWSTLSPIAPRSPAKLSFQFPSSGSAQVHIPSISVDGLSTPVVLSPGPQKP
In short: as §1

GABPA = biological target: T3, GABPA (Homo sapiens, UniProt Q06546 1-454)
T3 sequence: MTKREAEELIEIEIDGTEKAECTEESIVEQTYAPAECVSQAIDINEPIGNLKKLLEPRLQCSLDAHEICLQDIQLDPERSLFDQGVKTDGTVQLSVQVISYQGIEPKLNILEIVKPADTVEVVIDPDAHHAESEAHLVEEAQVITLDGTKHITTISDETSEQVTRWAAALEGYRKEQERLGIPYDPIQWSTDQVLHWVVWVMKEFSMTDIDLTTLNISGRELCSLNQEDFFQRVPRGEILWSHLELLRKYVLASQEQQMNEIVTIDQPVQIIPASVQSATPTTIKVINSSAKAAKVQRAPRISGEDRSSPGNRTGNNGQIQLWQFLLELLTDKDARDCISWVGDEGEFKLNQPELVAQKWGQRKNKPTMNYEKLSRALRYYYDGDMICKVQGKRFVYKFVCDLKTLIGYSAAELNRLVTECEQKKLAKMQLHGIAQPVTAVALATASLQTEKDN
In short: as §1

ERG = biological target: T4, ERG (Homo sapiens, UniProt P11308 1-479)
T4 sequence: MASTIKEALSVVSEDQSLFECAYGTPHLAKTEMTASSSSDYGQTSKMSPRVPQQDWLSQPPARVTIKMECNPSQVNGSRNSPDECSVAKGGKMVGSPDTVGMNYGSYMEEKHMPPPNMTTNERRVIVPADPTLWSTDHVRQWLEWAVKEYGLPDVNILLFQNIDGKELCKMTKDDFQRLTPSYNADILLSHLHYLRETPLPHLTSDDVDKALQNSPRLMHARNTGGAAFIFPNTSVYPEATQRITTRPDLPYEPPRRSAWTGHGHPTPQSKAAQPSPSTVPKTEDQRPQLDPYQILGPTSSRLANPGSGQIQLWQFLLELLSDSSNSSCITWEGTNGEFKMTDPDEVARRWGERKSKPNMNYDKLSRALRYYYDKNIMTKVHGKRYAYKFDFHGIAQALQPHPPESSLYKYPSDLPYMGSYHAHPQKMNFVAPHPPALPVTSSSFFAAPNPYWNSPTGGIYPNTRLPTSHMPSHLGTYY
In short: as §1

ELF1 = ELF1 (Homo sapiens, UniProt P32519 1-619)
ELF1, sequence (P32519 whole entry): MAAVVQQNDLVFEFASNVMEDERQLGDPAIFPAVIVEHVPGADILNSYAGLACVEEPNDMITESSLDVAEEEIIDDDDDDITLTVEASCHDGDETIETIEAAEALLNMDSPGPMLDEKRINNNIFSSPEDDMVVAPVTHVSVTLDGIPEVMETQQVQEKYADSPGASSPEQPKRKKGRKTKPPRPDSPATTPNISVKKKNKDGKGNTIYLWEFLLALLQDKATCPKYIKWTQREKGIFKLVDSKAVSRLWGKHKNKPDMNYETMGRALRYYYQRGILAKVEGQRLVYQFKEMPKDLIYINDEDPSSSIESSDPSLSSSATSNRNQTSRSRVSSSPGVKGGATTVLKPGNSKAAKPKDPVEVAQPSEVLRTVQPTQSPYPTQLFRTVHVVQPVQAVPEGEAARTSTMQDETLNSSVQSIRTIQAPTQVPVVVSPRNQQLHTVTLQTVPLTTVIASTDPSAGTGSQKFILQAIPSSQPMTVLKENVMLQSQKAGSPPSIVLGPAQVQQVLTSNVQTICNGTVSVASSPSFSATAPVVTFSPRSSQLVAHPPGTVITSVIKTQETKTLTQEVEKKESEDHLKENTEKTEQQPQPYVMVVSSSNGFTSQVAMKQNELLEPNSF
In short: as §1

EHF = biological target: T5, EHF (Homo sapiens, UniProt Q9NZC4 1-300)
T5 sequence: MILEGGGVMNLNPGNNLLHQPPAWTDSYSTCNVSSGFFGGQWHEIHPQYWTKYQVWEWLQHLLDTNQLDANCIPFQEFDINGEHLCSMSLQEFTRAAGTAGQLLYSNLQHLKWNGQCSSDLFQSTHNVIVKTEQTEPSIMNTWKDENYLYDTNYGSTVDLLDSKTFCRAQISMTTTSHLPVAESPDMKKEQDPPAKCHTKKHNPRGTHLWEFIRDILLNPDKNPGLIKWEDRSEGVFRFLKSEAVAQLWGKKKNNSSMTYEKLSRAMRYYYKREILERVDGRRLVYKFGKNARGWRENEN
In short: as §1

SPI1 = SPI1 (Homo sapiens, UniProt P17947 1-270)
In short: as §1

SPIB = SPIB (Homo sapiens, UniProt Q01892 1-262)
SPIB, sequence (Q01892 whole entry): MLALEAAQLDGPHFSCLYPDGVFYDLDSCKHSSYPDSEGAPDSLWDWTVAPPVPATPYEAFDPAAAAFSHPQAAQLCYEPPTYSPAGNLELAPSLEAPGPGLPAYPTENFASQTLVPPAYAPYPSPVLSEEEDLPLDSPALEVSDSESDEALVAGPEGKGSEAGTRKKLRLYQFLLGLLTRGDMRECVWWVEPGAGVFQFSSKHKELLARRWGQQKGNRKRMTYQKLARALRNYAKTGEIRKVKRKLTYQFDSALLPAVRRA
In short: as §1

ELK3 = biological target: T6, ELK3 (Homo sapiens, UniProt P41970 1-407)
T6 sequence: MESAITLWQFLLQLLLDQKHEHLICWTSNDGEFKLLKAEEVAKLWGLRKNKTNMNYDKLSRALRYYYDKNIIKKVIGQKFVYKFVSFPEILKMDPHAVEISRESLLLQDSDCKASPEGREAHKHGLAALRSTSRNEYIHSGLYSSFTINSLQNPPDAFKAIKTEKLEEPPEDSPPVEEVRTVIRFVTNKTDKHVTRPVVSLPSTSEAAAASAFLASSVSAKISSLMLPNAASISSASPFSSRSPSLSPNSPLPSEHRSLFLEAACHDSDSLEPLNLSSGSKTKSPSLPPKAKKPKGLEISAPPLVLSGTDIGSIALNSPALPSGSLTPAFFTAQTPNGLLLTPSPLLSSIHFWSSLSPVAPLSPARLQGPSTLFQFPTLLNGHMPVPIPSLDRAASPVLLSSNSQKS
In short: as §1

Sequence | binding signal (FLI1) | binding signal (ELK1) | binding signal (GABPA) | binding signal (ERG) | binding signal (ELF1) | binding signal (EHF) | binding signal (SPI1) | binding signal (SPIB) | binding signal (ELK3)
AATCCC | 1.36 fold enrichment (6-mer frequency, TF over GST control) | 1.36 fold enrichment (6-mer frequency, TF over GST control) | 1.38 fold enrichment (6-mer frequency, TF over GST control) | 1.42 fold enrichment (6-mer frequency, TF over GST control) | 1.35 fold enrichment (6-mer frequency, TF over GST control) | 1.39 fold enrichment (6-mer frequency, TF over GST control) | 1.26 fold enrichment (6-mer frequency, TF over GST control) | 1.32 fold enrichment (6-mer frequency, TF over GST control) | 1.13 fold enrichment (6-mer frequency, TF over GST control)
AATGCA | 1.25 fold enrichment (6-mer frequency, TF over GST control) | 1.28 fold enrichment (6-mer frequency, TF over GST control) | 1.28 fold enrichment (6-mer frequency, TF over GST control) | 1.29 fold enrichment (6-mer frequency, TF over GST control) | 1.27 fold enrichment (6-mer frequency, TF over GST control) | 1.25 fold enrichment (6-mer frequency, TF over GST control) | 1.21 fold enrichment (6-mer frequency, TF over GST control) | 1.34 fold enrichment (6-mer frequency, TF over GST control) | 1.3 fold enrichment (6-mer frequency, TF over GST control)
GTATTA | 1.17 fold enrichment (6-mer frequency, TF over GST control) | 1.2 fold enrichment (6-mer frequency, TF over GST control) | 1.07 fold enrichment (6-mer frequency, TF over GST control) | 1.12 fold enrichment (6-mer frequency, TF over GST control) | 1.11 fold enrichment (6-mer frequency, TF over GST control) | 1.03 fold enrichment (6-mer frequency, TF over GST control) | 1.04 fold enrichment (6-mer frequency, TF over GST control) | 1.07 fold enrichment (6-mer frequency, TF over GST control) | 1.06 fold enrichment (6-mer frequency, TF over GST control)
AAATCC | 1.54 fold enrichment (6-mer frequency, TF over GST control) | 1.66 fold enrichment (6-mer frequency, TF over GST control) | 1.5 fold enrichment (6-mer frequency, TF over GST control) | 1.81 fold enrichment (6-mer frequency, TF over GST control) | 1.59 fold enrichment (6-mer frequency, TF over GST control) | 1.58 fold enrichment (6-mer frequency, TF over GST control) | 1.5 fold enrichment (6-mer frequency, TF over GST control) | 1.65 fold enrichment (6-mer frequency, TF over GST control) | 1.53 fold enrichment (6-mer frequency, TF over GST control)
CTATAT | 1.38 fold enrichment (6-mer frequency, TF over GST control) | 1.42 fold enrichment (6-mer frequency, TF over GST control) | 1.35 fold enrichment (6-mer frequency, TF over GST control) | 1.34 fold enrichment (6-mer frequency, TF over GST control) | 1.5 fold enrichment (6-mer frequency, TF over GST control) | 1.42 fold enrichment (6-mer frequency, TF over GST control) | 1.32 fold enrichment (6-mer frequency, TF over GST control) | 1.47 fold enrichment (6-mer frequency, TF over GST control) | 1.47 fold enrichment (6-mer frequency, TF over GST control)
ACGGAT | 1.27 fold enrichment (6-mer frequency, TF over GST control) | 1.21 fold enrichment (6-mer frequency, TF over GST control) | 1.21 fold enrichment (6-mer frequency, TF over GST control) | 1.37 fold enrichment (6-mer frequency, TF over GST control) | 1.22 fold enrichment (6-mer frequency, TF over GST control) | 1.3 fold enrichment (6-mer frequency, TF over GST control) | 1.2 fold enrichment (6-mer frequency, TF over GST control) | 1.19 fold enrichment (6-mer frequency, TF over GST control) | 1.29 fold enrichment (6-mer frequency, TF over GST control)
CCTAAG | 1.09 fold enrichment (6-mer frequency, TF over GST control) | 1.14 fold enrichment (6-mer frequency, TF over GST control) | 1.12 fold enrichment (6-mer frequency, TF over GST control) | 1.16 fold enrichment (6-mer frequency, TF over GST control) | 1.19 fold enrichment (6-mer frequency, TF over GST control) | 1.18 fold enrichment (6-mer frequency, TF over GST control) | 1.06 fold enrichment (6-mer frequency, TF over GST control) | 1.21 fold enrichment (6-mer frequency, TF over GST control) | 1.17 fold enrichment (6-mer frequency, TF over GST control)
TATTGG | 1.12 fold enrichment (6-mer frequency, TF over GST control) | 1.14 fold enrichment (6-mer frequency, TF over GST control) | 1.22 fold enrichment (6-mer frequency, TF over GST control) | 1.15 fold enrichment (6-mer frequency, TF over GST control) | 1.22 fold enrichment (6-mer frequency, TF over GST control) | 1.26 fold enrichment (6-mer frequency, TF over GST control) | 1.06 fold enrichment (6-mer frequency, TF over GST control) | 1.24 fold enrichment (6-mer frequency, TF over GST control) | 1.07 fold enrichment (6-mer frequency, TF over GST control)
